The campaign covered roughly 3,600 compounds. About 900 (25%) were called active. The rule behind the calls is not given here. A selection follows. Entries with a potency or affinity are not part of this list.

The experiment has as its target Protein Tat (Human immunodeficiency virus type 1 group M subtype B (isolate HXB2)) (UniProt P04608). Description: HIV-1 Tat–TAR interaction blockers – biochemical, fluorescence polarization, FAM-labeled TAR RNA, counter-screen for Vif-APOBEC3G degradation inhibitor project, dose response (AID 1117361). The conditions noted are these: Tat-TAR RNA binding; series mostly up to 100 µM. For orientation: In fluorescence polarisation assays a small probe gives low polarisation when free and higher when bound to something large.
Regarding `CCn1c(C(=O)OC)cc2c1ccn2-c1ccc(F)cc1`, the outcome was inactive.

With `Cc1cccc(N(C(=O)c2ccc(Cl)cc2)C2CS(=O)(=O)CC2OC(=O)c2ccc(Cl)cc2)c1` (configuration not stated), the compound was called inactive.

For `O=C(CSc1nncs1)NC(=O)NCc1ccccc1`, the call was inactive. Regarding `COc1ccccc1C(=O)C1CCCN(Cc2ccc3c(c2)OCCO3)C1` (configuration not stated), the call was inactive. As to `COC(=O)c1c(C)[nH]c(C(=O)CSc2ccc(Cl)cc2)c1C`, the outcome was inactive. On to `CC(C)(C)c1ccc(NC(=O)N2CCN(c3ccc([N+](=O)[O-])cn3)CC2)cc1`, for which the result was inactive. As for `Cn1nccc1NC(=O)Nc1ccc(Cl)cc1`, the compound was called inactive. Regarding `Cn1nc(C(=O)OCC(=O)N2CCc3ccccc32)c2ccccc2c1=O`, the call was inactive. In the case of `Cc1ccc(C2(C(F)(F)F)NC(=O)N3CCN=C3S2)cc1` (configuration not stated), the compound was classed as inactive.

As for `Cc1nc(N2CCN(Cc3ccccc3)CC2)nc2c1C(=O)CCC2`, the outcome was inactive. For `CCOc1ccccc1NC(=O)CCS(=O)(=O)c1ccc(Br)cc1`, the result was inactive. In the case of `COc1ccc(Cl)cc1NC(=O)CCS(=O)(=O)c1ccc(Br)cc1` it was “inactive”; in that of `NS(=O)(=O)c1ccc(CCNC(=O)CCS(=O)(=O)c2ccc(Br)cc2)cc1`, “inactive”; in that of `CCc1cccc(NC(=O)CCS(=O)(=O)c2ccc(Br)cc2)c1`, “inactive”. In the case of `CCOc1ccc(NC(=O)CCS(=O)(=O)c2ccc(Br)cc2)cc1` it was “inactive”.

`O=C(CCS(=O)(=O)c1ccc(Br)cc1)NCCc1ccccc1`: the compound was called inactive. To `Cc1ccccc1OCCC(=O)Nc1ccccc1C(=O)NC1CC1` belongs “inactive”; to `OC(c1ccc(Cl)cc1)C(O)c1nc2ccccc2[nH]1` (configuration not stated), “inactive”; to `CCCCOc1ccc(C(=O)NCC(=O)NCC(=O)OCC)cc1`, “inactive”. Take `CCCCn1nc(C(=O)O)ccc1=O`: the result was inactive. `COc1ccc(CNC(=O)c2sc3nc4c(c(C(F)(F)F)c3c2N)CCC4)cc1OC`: the compound was called inactive.

As to `CC(=O)Nc1ccc(NC(=O)C(C)OC(=O)CC23CC4CC(CC(Br)(C4)C2)C3)cc1` (configuration not stated), the outcome was inactive.

Take `CC1CCCN(CC(O)CN2CCN(CC(O)CN3CCCC(C)C3)C(C)C2)C1` (configuration not stated): the outcome was inactive.

`CCCc1n[nH]c2c1C(=O)C(C(=O)OC)C(C)(C)C2` (configuration not stated): the outcome was inactive. Take `CCCC(=O)C1=C(N(C)c2ccccc2)CC(C)(C)CC1=O`: the compound was called inactive.

As to `COC(=O)C1C(O)=C(C=Nc2ccc(N)cc2)C(=O)CC1(C)C` (configuration not stated), the outcome was inactive. As for `O=C(Nc1nnc(SCc2c(Cl)cccc2Cl)s1)c1cccc([N+](=O)[O-])c1`, the compound was called inactive. On to `CCOC(=O)N1CCC(Nc2c(-c3ccc(C)cc3)c(=O)c2=O)CC1`, for which the result was inactive. For `O=C(Cn1cnc2c(cnn2-c2ccc(F)cc2)c1=O)N1CCN(c2ccccc2)CC1`, the call was inactive. As for `COc1cc(C2Nc3cccc4cccc(c34)N2)cc(OC)c1OC(C)=O`, the outcome was inactive. To `COc1cc(C)c(C2NC(=O)c3ccccc3N2)cc1C` (configuration not stated) belongs “inactive”; to `CCOC(=O)c1sc(C)c2c(=O)n(CCc3ccccc3)nnc12`, “inactive”; to `O=C(/C=C/Nc1ccccc1Br)c1ccccn1`, “inactive”. Regarding `COc1cccc(OC)c1C(=O)Nc1cc(Cl)ccc1N1CCOCC1`, the result was inactive. With `COc1ccccc1NS(=O)(=O)c1cc(C(=O)NCCN2CCOCC2)ccc1Cl`, the call was inactive.

Regarding `CCOc1cc(NC(=S)NCC(C)C)c(OCC)cc1NC(=O)c1cccs1`, the result was inactive. Regarding `Cc1ccc(C)c(S(=O)(=O)Nc2ccccc2C(=O)Nc2ccccc2N2CCOCC2)c1`, the compound was called inactive. `O=C(CSc1ncn[nH]1)Nc1nc(-c2ccccc2)ns1`: the compound was classed as inactive.

For `O=C(CSc1ncn[nH]1)Nc1c(Br)cc([N+](=O)[O-])cc1Br`, the compound was classed as inactive. Consider `CN1CCN(S(=O)(=O)Cc2ccc(Cl)cc2)CC1`, for which the call was inactive. To `O=C(NCc1ccccc1)/C(=C/c1ccc(OC(F)F)cc1)c1ccccc1` belongs “inactive”; to `O=C(CCS(=O)(=O)c1ccc(Br)cc1)N1CCN(c2ccc(F)cc2)CC1`, “inactive”; to `Cc1ccc(C(C)C)c(OCCCN2CC(C)OC(C)C2)c1` (configuration not stated), “inactive”. For the compound `COC(=O)c1ccccc1NC(=O)CSCC(=O)Nc1ccccc1`, the compound was called inactive. As for `COC(=O)c1ccccc1NC(=O)C(C)Oc1ccccc1` (configuration not stated), the result was inactive. In the case of `Cc1nnc(-c2cnn(C)c2N)n1Cc1ccc(Cl)cc1` it was “inactive”; in that of `COc1cc(/C=C2\CC/C(=C\c3cc(OC)c(O)c(OC)c3)C2=O)cc(OC)c1O`, “inactive”; in that of `COc1cc(C(=O)OCCN2CCCCC2)ccc1O`, “inactive”. On to `CC12C(=O)N(c3ccccc3C(=O)O)C(=O)C1C1C=CC2C1` (configuration not stated), for which the compound was classed as inactive. With `Cc1nc2ccccc2c2oc(C(=O)N3CCN(C(=O)c4ccco4)CC3)cc12`, the result was inactive. In the case of `Cc1cc(C(=O)N2CCN(CCc3ccccc3)CC2)no1`, the call was inactive. As for `CC(=O)c1c(C)[nH]c(C(=O)Nc2ccc(C)c(C)c2)c1C`, the call was inactive. Take `CN(C)c1ccc(/C=C/C#N)cc1`: the outcome was inactive.

Take `CCC(C(=O)Nc1cc(C(=O)O)ccc1C)c1ccccc1` (configuration not stated): the compound was called inactive.

As for `Cc1ccc(S(=O)(=O)N2CCCCC2)cc1C(=O)Nc1ccc2cn[nH]c2c1`, the call was inactive. For `CCC(C)NC(=O)Cc1cn(C)c2ccccc12` (configuration not stated), the call was inactive. To `CCc1nnc(NC(=O)CC(CN(C)S(=O)(=O)c2ccccc2)c2ccccc2)s1` (configuration not stated) belongs “inactive”; to `C#CCSc1nnc(-c2sc3ccccc3c2Cl)o1`, “inactive”; to `CCCCOC(=O)CCCN1C(=O)/C(=C2\SC(=S)N(CCCC(=O)OCCCC)C2=O)SC1=S`, “inactive”. As to `O=C(CCCCCN1C(=O)c2ccccc2C1=O)Nc1nccs1`, the outcome was inactive.

Turning to `O=C(CCn1c(=S)oc2ccccc21)Nc1ccc2c(c1)OCCO2`, the compound was called inactive. In the case of `Cc1ccc(NC(=O)CCC(=O)NNC(=O)COc2cccc3ccccc23)c(C)c1` it was “inactive”.

For `O=C(O)CCCN1C(=O)/C(=C\C(Cl)=C\c2ccccc2)SC1=S`, the call was inactive. For `CCc1ccccc1NNC(=O)CCc1ccccc1`, the compound was classed as inactive.

For `CN(CC(=O)Nc1ccccc1Cl)C(=O)Cn1cc(C(F)(F)F)cc(Cl)c1=O`, the result was inactive.

`Cc1ccc(C)c(NC(=O)CSc2ncnc3nc[nH]c23)c1`: the result was inactive.

Regarding `CC(C)(C)c1ccc(-c2nnc(SCCC#N)n2C2CCCC2)cc1`, the compound was called inactive. To `Cc1nc(C)c2c(c1C(F)(F)F)-c1ccccc1C2(F)F` belongs “inactive”; to `O=c1[nH][nH]c(=O)c2nc(Nc3ccccc3)ncc12`, “inactive”.

As for `CCc1nc(NCC2CCCN2CC)c2nnn(Cc3ccccc3F)c2n1` (configuration not stated), the compound was classed as inactive. Consider `CCN1CCN(C(=O)C2COc3ccccc3O2)CC1` (configuration not stated), for which the outcome was inactive. Regarding `Cc1ccc(N=Nc2ccc(N)cc2C)c(S(N)(=O)=O)c1`, the outcome was inactive.

These data come from PubChem BioAssay AID1117361 (Southern Research Institute, 2015).
